Assay outcomes from PubChem.
Only some compounds are listed: those with a hit (about 5.4% of all), similar ones and a draw of the others.
RORg inh: ROR gamma (mouse) transcription inhibition. AID 2551. hit rate 5.4% among 310,000. Drosophila S2 Gal4-RORgamma UAS-luciferase reporter, 20 h. Potency, µM (top dose mostly 53.6 µM), most hits filed as inhibitors. P51450; further: nearly all actives have a fitted effect of over 60% in size
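Read-out: Photinus luciferase luminescence; inhibitors lower reporter signal. Insect Schneider cells with Gal4-ROR gamma fusion under metallothionein promoter, UAS reporter; 700 uM final copper sulfate induction, 20 hr, ambient temperature.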
CtBP-E1A blk: inhibitors of CtBP/E1A interaction. AlphaScreen GST-E1A/His-CtBP binding, 1536-well; hits give low values. activity change, % (no concentration beside the values). hit rate 0.49% among 340,000; in the data active means activity change below about -65%; inconclusive means mostly about -30% to -63%
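Steps: dispense buffer (Tris pH 8.0, NaCl 300 mM, TCEP 1 mM, BSA, Tween 20); add 5X protein mix (GST-E1A, His-CtBP, 125 nM each); pin 23 nL compound; 2 h at 37 °C, dark; add 5X beads (50 ug/mL); 1 h; read.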
p53 reactivator: mutant p53 re-activation in reporter cells. H1299 p53-A138V BP100-luciferase reporter, luminescence, 24 h. Potency, µM (top dose mostly 92.2 µM), hits mostly activators. hit rate 0.063% among 320,000. AID 504706; further: nearly all actives have a fitted effect of over 45% in size
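p53-null H1299 cells stably carrying temperature-sensitive p53-A138V and a BP100-luciferase reporter were pinned with compounds (4-point, 1:5 series) and held 24 hrs at 37 deg C. Luminescence was read 10 min after detection reagent.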
Six1-Eya2 inh: blocks human Six1 binding to Eya2. activity change, % (concentration not given with the values). hit rate 0.56% among 360,000. AID 651725. AlphaScreen GST-Six1/His-Eya2 binding, biochemical; hits give low values. Q15475+O00167; in the data active means activity change below about -65%; inconclusive means mostly about -30% to -63%
Target sequence (O00167 whole entry, looked up): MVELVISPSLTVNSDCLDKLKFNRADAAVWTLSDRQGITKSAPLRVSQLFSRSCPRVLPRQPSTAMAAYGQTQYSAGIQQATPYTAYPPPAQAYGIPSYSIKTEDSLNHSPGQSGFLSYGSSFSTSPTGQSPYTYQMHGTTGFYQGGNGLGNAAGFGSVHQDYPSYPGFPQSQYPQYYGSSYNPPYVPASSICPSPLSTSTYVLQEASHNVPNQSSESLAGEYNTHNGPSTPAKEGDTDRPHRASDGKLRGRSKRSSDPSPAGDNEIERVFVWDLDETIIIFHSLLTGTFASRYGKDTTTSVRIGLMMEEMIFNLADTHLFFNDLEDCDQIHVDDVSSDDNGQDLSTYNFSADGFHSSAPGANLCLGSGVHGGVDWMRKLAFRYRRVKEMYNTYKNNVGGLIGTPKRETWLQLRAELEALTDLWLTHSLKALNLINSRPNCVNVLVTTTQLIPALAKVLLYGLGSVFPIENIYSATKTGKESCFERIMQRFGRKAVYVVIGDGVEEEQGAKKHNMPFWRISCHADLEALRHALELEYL
Target sequence (Q15475 whole entry, looked up): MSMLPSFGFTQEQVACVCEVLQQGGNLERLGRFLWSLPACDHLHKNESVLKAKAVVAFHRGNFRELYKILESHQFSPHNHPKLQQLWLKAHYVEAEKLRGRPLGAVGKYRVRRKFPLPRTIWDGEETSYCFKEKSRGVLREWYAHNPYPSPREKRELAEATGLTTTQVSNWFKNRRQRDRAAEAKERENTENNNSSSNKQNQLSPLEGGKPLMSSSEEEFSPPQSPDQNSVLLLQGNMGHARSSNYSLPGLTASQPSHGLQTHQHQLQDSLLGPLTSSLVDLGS
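GST-Six1 + His-Eya2 (5X stock: 250/500 nM); Tris pH 8.0, 300 mM NaCl, 0.05% BSA, 0.02% Tween 20; GSH donor/Ni acceptor beads; 1 h 37 °C dark; AlphaScreen readout.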
Gal4-VP16 FLuc: Gal4-VP16 reporter inhibition counter-screen; Drosophila S2 Gal4-VP16 UAS-luciferase, luminescence, 20 h; Potency, µM (series often up to 53.6 µM), hits mostly inhibitors; hit rate 3.5% among 310,000; AID 2546;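 further: Gal4-VP16 expression switched on by copper sulfate through the metallothionein promoter; nearly all actives have a fitted effect of over 50% in size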
Of the large screens only hits and unclear results are named; the others gave an inactive call. Unless noted, the call rests on the fitted dose curve; in most records, active means well fitted curve in the direction sought with a large enough effect; inconclusive means small, poorly fitted or top-dose-only effect, or another doubt; inactive means no such curve, though single readings can be large; an effect the other way counts as inactive or inconclusive.

CCOc1cccc(-c2c(C(=O)N/N=C/c3ccc(C)o3)nnn2-c2nonc2N)c1	RORg inh 10µM, Gal4-VP16 FLuc inconclusive
Cc1ccc2nc(-c3cccc(NC(=O)c4ccco4)c3)[nH]c2c1	Gal4-VP16 FLuc inconclusive
COc1cc(CN2CC(=O)N(c3cc(Cl)ccc3C)C2=S)cc(OC)c1OC	none (no result: CtBP-E1A blk)
COc1ccc(/C=N/Nc2ccc(C(=O)O)cc2)cc1OC	RORg inh 1.58µM, Gal4-VP16 FLuc 0.447µM
O=c1cc(-c2ccc(O)cc2)oc2cc(OC3OC(CO)C(O)C(O)C3O)c(C3OC(CO)C(O)C(O)C3O)c(O)c12 (stereo unspecified)	none (no result: CtBP-E1A blk, p53 reactivator, Six1-Eya2 inh)
O=C1CC(SCc2nc3ccccc3[nH]2)C(=O)N1c1cccc(F)c1 (stereo unspecified)	RORg inh 10µM, Gal4-VP16 FLuc 14µM
CCOc1ccccc1NC(=O)C(=O)CC(=O)c1ccc(OC)cc1	RORg inh 6.3µM, Gal4-VP16 FLuc 4µM
COc1ccc(Nc2cc(C)nc3ncnn23)cc1	none (no result: RORg inh, p53 reactivator, Gal4-VP16 FLuc)
O=c1cc(-c2ccc(F)cc2F)[nH]c2ccc(F)cc12	none (no result: CtBP-E1A blk, p53 reactivator, Six1-Eya2 inh)
O=C(OCC(=O)N1CCCc2ccccc21)c1cncc(Br)c1	RORg inh inconclusive, Gal4-VP16 FLuc 1.1µM
Cc1ccccc1C(=O)Nc1nnc(-c2ccco2)o1	none
CCOc1ccc(-c2nc(=S)[nH][nH]2)cc1	RORg inh 5.01µM, p53 reactivator inconclusive, Gal4-VP16 FLuc 22.4µM
O=C(Nc1nc2c(s1)CCCC2)c1cccc(S(=O)(=O)N2CCCc3ccccc32)c1	RORg inh 3.2µM, Gal4-VP16 FLuc 13µM
CCn1c(-c2ccc(N(C)C)cc2)nc2ccccc21	RORg inh 6.3µM, p53 reactivator inconclusive, Gal4-VP16 FLuc inconclusive
CCN(CC)CCn1c(NCc2cccc(OC)c2)nc2ccccc21	RORg inh 5.62µM
O=C(NC1CC1)c1sc2cc(Cl)ccc2c1Cl	none (no result: RORg inh, Gal4-VP16 FLuc)
CCn1c(C)nc2cc(C(=O)N/N=C/c3ccccc3C)ccc21	RORg inh inconclusive, Gal4-VP16 FLuc inconclusive
COc1cc2[nH]c(=S)nc(NCCC(C)C)c2cc1OC	RORg inh 4.5µM, CtBP-E1A blk -89, Six1-Eya2 inh -87, Gal4-VP16 FLuc 8.9µM
CC1C/C(=C/c2ccncc2)C(=O)/C(=C/c2ccncc2)C1 (stereo unspecified)	RORg inh 7.1µM, Gal4-VP16 FLuc 2.8µM
CSc1nnc(-c2ccccc2)o1	none
Cc1ccccc1OCC(=O)Nc1ccc(Cc2ccncc2)cc1	RORg inh inconclusive, Gal4-VP16 FLuc 10µM
CCOC(=O)C(CC)c1cc2n(c(=O)c1C#N)CCC21OCCO1 (stereo unspecified)	none (no result: RORg inh, p53 reactivator, Gal4-VP16 FLuc)
O=C(N/N=C/C=C\c1ccccc1[N+](=O)[O-])c1cc(-c2ccccc2)nc2ccccc12	RORg inh 1.6µM, Gal4-VP16 FLuc 2.8µM
CCC(NC(=S)NC1CCCCC1)c1ccccc1 (stereo unspecified)	RORg inh 3.2µM, Gal4-VP16 FLuc 7.1µM (no result: CtBP-E1A blk, Six1-Eya2 inh)
COc1ccccc1-c1nnc(Sc2nc([N+](=O)[O-])nn2C)o1	RORg inh inconclusive, Gal4-VP16 FLuc inconclusive
O=C(O)[C@H](Cc1ccccc1)NC(=O)N1CCCCCC1	none
CCCn1c(NC(=O)c2cccc(C)c2C)nc2ccccc21	RORg inh 2µM, Gal4-VP16 FLuc 2.2µM
COc1ccc(OC)c(S(=O)(=O)NC(=O)C2(C)CCN2C(=O)CC2CCCC2)c1 (stereo unspecified)	none (no result: RORg inh, p53 reactivator, Gal4-VP16 FLuc)
CC1(C)C(=O)C=C[C@@]2(C)C1C=C[C@@]1(C)C2CC[C@@]2(C)C(c3ccoc3)OC(=O)C3OC312 (stereo partly specified)	RORg inh 7.1µM (no result: CtBP-E1A blk, p53 reactivator, Six1-Eya2 inh)
Cc1ccccc1NC(=S)N/N=C/c1ccc(O)cc1O	RORg inh inconclusive, CtBP-E1A blk -97, p53 reactivator inconclusive, Six1-Eya2 inh -89, Gal4-VP16 FLuc inconclusive
CC1CCCCC1NC(=O)COC(=O)c1ccc2c(c1)NC(=O)CS2 (stereo unspecified)	none (no result: RORg inh, Gal4-VP16 FLuc)
CC1(C)CC(=O)C=C(c2ccc(COC(=O)Cc3ccccc3)cc2)C1=O	none (no result: RORg inh, p53 reactivator, Gal4-VP16 FLuc)
Cc1nc2ccccc2cc1OCc1ccccc1	RORg inh inconclusive, Gal4-VP16 FLuc inconclusive
CC(C)(C)c1ccc(-c2nnc(SC3CCOC3=O)n2Cc2ccccc2)cc1 (stereo unspecified)	RORg inh 16µM, Gal4-VP16 FLuc inconclusive
COc1ccc(-c2csc(NC(=O)Cc3cccc4ccccc34)c2C(=O)O)cc1	CtBP-E1A blk -67, Six1-Eya2 inh -67
COc1ccc(/C=N/Nc2nncc3ccccc23)cc1	p53 reactivator inconclusive
O=C(Nc1ccccc1SC(=O)c1ccccc1)c1ccccc1	none (no result: RORg inh, p53 reactivator, Gal4-VP16 FLuc)
